High-throughput results: PubChem, several laboratories
tim23-1 inh: inhibits growth of tim23-1 mutant yeast; S. cerevisiae tim23-1 growth, BacTiter-Glo luminescence, 24 h; inhibition, % at 20 µM; 1.3% of 330,000 active; AID 463212;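 active = growth inhibition of the mutant yeast at or above 50%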;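 note: temperature-sensitive mutant grown at 25 °C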
PfHsp90 yeast 2: inhibits growth of yeast expressing Plasmodium falciparum Hsp90; S. cerevisiae expressing PfHsp90, BacTiter-Glo ATP, 48 h; yeast lacking PDR1 and PDR3 efflux regulators; inhibition, % at 9.4 µM; 0.32% of 310,000 active; AID 504621;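 active = every replicate shows inhibition above about 80%, whatever the replicate mean, limit read from the data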
tim10-1 inh: tim10-1 yeast growth inhibition | S. cerevisiae tim10-1 ts strain growth, BacTiter-Glo, 24 h | inhibition, % at 20 µM | 2.2% of 330,000 active;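 active = inhibition of at least 40%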;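 note: mutant grown at 25 °C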
SKKanGAS inh: SKKanGAS growth inhibition | S. pyogenes SKKanGAS, kanamycin growth, BacTiter-Glo, 6 h | inhibition, % at 7.5 µM | 1.3% of 300,000 active | AID 1662;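 active = mean replicate score, as percent of positive control median, at least 50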;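 note: strain carries kanamycin resistance gene driven by streptokinase promoter and grows in 40 µg/ml kanamycin; loss of luminescence reflects streptokinase promoter inhibition or plain growth inhibition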
NLRP3 yeast inh: blocks the NALP3 inflammasome reconstituted in yeast; inhibition, % at 10 µM; 0.39% of 330,000 active; Yeast reconstituted NLRP3/ASC/caspase-1, beta-gal luminescence, 24 h;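 active = inhibition of 50% or more; inactive = inhibition below 50%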
TIM10 inh: inhibits growth of TIM10 yeast strain; S. cerevisiae TIM10 strain growth, BacTiter-Glo luminescence, 24 h; inhibition, % at 10 µM; 1.4% of 330,000 active;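 active = inhibition of 40% or more at the single tested concentration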;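 note: wild-type TIM10 isogenic control strain grown at permissive 25 °C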
tim23-1 confirm: tim23-1 yeast growth inhibition, confirmed. 83% of 4,400 active. shares compounds with tim23-1 inh. S. cerevisiae tim23-1 growth, BacTiter-Glo luminescence, 24 h. inhibition, % at 20 µM;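 active = inhibition above about 39% in either of two replicate wells at 20 µM, limit read from the data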;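 note: temperature-sensitive tim23-1 mutant grown at 25 °C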
A number is an active result; 0 = inactive; ? = inconclusive; - = no result given. Rows were chosen to be rich in hits. Some 4.5% of all compounds tested hit in one or more screens of this group.

SMILES	tim23-1 inh	PfHsp90 yeast 2	tim10-1 inh	SKKanGAS inh	NLRP3 yeast inh	TIM10 inh	tim23-1 confirm
O=C1/C(=C\c2cccnc2)Sc2ccccc21	53	0	0	0	0	0	59
CCOc1ccc(Nc2ccc([N+](=O)[O-])c3nonc23)cc1	67	0	0	0	0	0	61
CCOc1ccccc1N=C1SCC(C)N1C(=O)C1CCN(c2ncnc3sc(C)c(C)c23)CC1 (configuration not stated)	-	0	-	-	-	-	-
C=CCOc1ccc(CN(C)C(=O)c2ccc(CNS(=O)(=O)c3ccc(C)c(C)c3)cc2)cc1	0	0	0	-	0	0	-
Cc1ccc(C(=O)CCC(=O)Nc2ncccc2O)cc1	54.6	-	0	0	0	0	0
Cc1ccc(OCC(O)Cn2c3ccccc3c3ccccc32)cc1 (configuration not stated)	0	0	0	0	0	0	-
CCSc1sccc1C1C(C#N)=C(N)N(c2cccnc2)C2=C1C(=O)CC(C)(C)C2 (configuration not stated)	0	0	0	0	0	0	-
Cc1nc(-c2ccccn2)nc(SCC(=O)N2CCOCC2)c1Cl	0	0	0	0	0	0	-
COc1ccc(NC(=O)/C(C#N)=C/c2ccc[nH]2)c(OC)c1	0	0	0	0	0	0	-
O=C(O)C1CCCN(C(=O)c2cccc3ccccc23)C1 (configuration not stated)	0	0	0	0	0	0	-
COc1ccc(N=Cc2c(O)ccc3ccccc23)cc1	56.8	0	0	0	0	0	57.4
CC(C)c1ccc(N=c2c([N+](=O)[O-])nn(-c3ccc4c(c3)OCCO4)n2O)cc1	0	0	0	0	0	0	-
O=[N+]([O-])c1ccc(CNc2ccc(F)cc2)s1	51	0	0	0	0	0	46
Cc1ccc(Cl)c(OCC(=O)Nc2ccccc2N2CCCCC2)c1	0	0	0	?	0	0	-
Cc1ccccc1NC(=S)N(Cc1cccs1)C1CCCCC1	51	0	0	0	0	0	39
O=C1CC(c2cccc(Br)c2)c2cc3c(cc2N1)CCC3 (configuration not stated)	58	0	0	0	0	0	52
COc1ccc(NC(=O)c2cccs2)cn1	52	0	0	0	0	0	48
CC(=O)c1ccc(S(=O)(=O)N2CCN(CC(=O)NC(=O)NC3CCCCC3)CC2)cc1	-	0	-	-	-	-	-
CCOc1ccc(NC(=S)c2ccc3ccccc3n2)cc1	0	0	0	0	0	0	-
OCc1cn(-c2ccccc2)nc1-c1ccc(Br)cc1	66.7	0	0	0	0	0	0
O=C(NC(=S)NC1CCCCC1)c1ccccc1	62	0	0	0	0	0	56
